This passage reports growth results from PubChem BioAssay (NCI).

About 83,000 compounds went through this panel and 20% of them were active in at least one assay; those are over-represented in the sample as a whole.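 How to read the values: 0–100, growth inhibition (40 = 60% inhibited); 0, no net growth; -100 to 0, cell death (-40 = 40% of starting cells died; -100 = all dead).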 A number with no mark means an inactive call. The source made the active and inactive calls. How the source made its calls: active means growth percent below 10; inactive means the rest.

What all share (assay): NCI-60 one-dose screen, 48 h (100 = growth as untreated, 0 = no growth, -100 = all killed)
What all share (settings): 10 µM unless noted

The test system of experiment [1] is SK-MEL-2 melanoma.
The subject of experiment [2] is EKVX NSCLC.
Experiment [3] has as its system SN12C renal.
Experiment [4] relates to UO-31 renal.
The subject of experiment [5] is TK-10 renal.
Experiment [6] has as its system ACHN renal.
The subject of experiment [7] is CAKI-1 renal.
The subject of experiment [8] is A498 renal.
Experiment [9] deals with MOLT-4 leukemia.
Experiment [10] has as its system SR leukemia.
Experiment [11] deals with RPMI-8226 leukemia.
Experiment [12] deals with OVCAR-8 ovarian.
For experiment [13], the system named is OVCAR-5 ovarian.
Experiment [14] deals with OVCAR-4 ovarian.
Experiment [15] has as its system SK-OV-3 ovarian.
Experiment [16] deals with IGROV1 ovarian.
Experiment [17] concerns OVCAR-3 ovarian.
Experiment [18] concerns HS 578T breast.
The subject of experiment [19] is NCI/ADR-RES ovarian.

Consider `CC/C=C\C/C=C\C[C@H](O)C/C=C1/C(=O)C=C[C@@H]1C/C=C\CCCC(=O)O`, for which the growth in [1] is 23.2%; in [2], 95.3%; in [3] it was 16.9%; in [4], 57%; in experiment [5] it was 79%; in experiment [6] it was 60.2%. Moreover, the growth was 37.8% in experiment [7]; 96.6% in [8]; 7.61% (active) in [9]; 6.21% (active) in experiment [10]; 3.88% (active) in experiment [11]; -4.92% (active) in experiment [12]. For the same compound, the growth in [13] was 65.3%; in [14] it was 47.4%; in [15] it was 109%; in experiment [16], 63.1%; in experiment [17] it was 7.83% (active); in [18], 42.6%. Also, the growth in experiment [19] was 31.3%.

Consider `COC1=C(OC)C(=O)C(OC)=C(OC)C1=O`, for which the growth in experiment [1] was 118%; in experiment [2] it was 102%; in [3], 94.9%; in [4] it was 81.2%; in [5], 124%; in [6], 118%. Besides, the growth in experiment [7] is 98.9%; in experiment [8], 77.2%; in experiment [9] it was -24.5% (active); in [10], 94.4%; in experiment [11], 102%; in experiment [12] it was 93.4%. Besides, the growth is 108% in experiment [13]; 42.1% in [14]; 110% in experiment [15]; 101% in experiment [16]; 99.3% in [17]; 97% in experiment [18]. For the same compound, the growth in [19] was 98%.

For the compound `COc1ccc2c(c1)CCCN2c1c2ccccc2nc2ccccc12`, the growth in [1] was 35.4%; in experiment [2], 45%; in experiment [3], 39.5%; in [4] it was 29.8%; in [5] it was 48.2%; in [6] it was 24.5%. Besides, the growth in [7] is 27.8%; in [8], -4.56% (active); in experiment [9] it was 15.4%; in experiment [10], 12.5%; in [11], 20.5%; in experiment [12], 16.6%. For the same compound, the growth in [13] was 28.3%; in experiment [14], 30.4%; in experiment [15], 37.5%; in [16], 32.7%; in [17], -21.7% (active); in experiment [18], 10.4%. Also, in [19], the growth is 0.746% (active).

In the case of `N#CC1=C(NC=O)Oc2c(ccc3ccccc23)C1c1ccccc1` (configuration not stated), the growth was 29% in experiment [1]; 67.8% in experiment [2]; 39.7% in [3]; 41% in [4]; 54.6% in experiment [5]; 43.4% in experiment [6]. In addition, the growth in experiment [7] is 26.5%; in experiment [8], 22.9%; in [9], 39.5%; in [10] it was 22.9%; in experiment [11], 19.1%; in experiment [12], 23.6%. In addition, the growth is 88.9% in experiment [13]; 64.5% in [14]; 16.3% in experiment [15]; 38.6% in experiment [16]; 3.87% (active) in [17]; 11.3% in [18]. Moreover, the growth in experiment [19] was 20.4%.

`CCN(CC)CCn1nc2c3c(cccc3c1=O)-c1ccccc1-2`: the growth in experiment [1] is 32.8%; in [2] it was 40.7%; in experiment [3] it was 15.5%; in experiment [4] it was 6.26% (active); in experiment [5] it was 26.4%; in experiment [6], -41.7% (active). The growth in experiment [7] was 18.1%; in [8] it was 24.3%; in [9] it was 4.13% (active); in experiment [10], 4.64% (active); in [11], 24.9%; in experiment [12], 23.3%. Moreover, the growth in experiment [13] was 33.9%; in [14], 51.6%; in experiment [15], 7.24% (active); in [16], 15.6%; in [17], 52.5%; in experiment [18] it was 76.1%. The growth in [19] is 35.1%.

In the case of `C=C1C(=O)O[C@H]2[C@H]1CC/C(COC(=O)C(=O)c1cn(C)c3ccc(OC)cc13)=C\CC[C@@]1(C)O[C@@H]21`, the growth in experiment [1] was -47.2% (active); in experiment [2], -17.4% (active); in experiment [3] it was -51% (active); in experiment [4] it was -91.9% (active); in experiment [5], -61.4% (active); in [6], -57.8% (active). In addition, the growth was -43.6% (active) in [7]; -99.5% (active) in experiment [8]; -16.6% (active) in [9]; 2.42% (active) in experiment [10]; -37.5% (active) in [11]; -9.07% (active) in experiment [12]. Also, the growth is -18.9% (active) in experiment [13]; 20.3% in experiment [14]; -11.6% (active) in [15]; -67.7% (active) in experiment [16]; -72.1% (active) in experiment [17]; 3.23% (active) in experiment [18]. The growth in [19] was 7.43% (active).

In the case of `C=CC(=O)Nc1cccc(Oc2nccc(Nc3nnc(C4CC4)s3)n2)c1`, the growth is 108% in experiment [1]; 104% in [2]; 87.4% in experiment [3]; 72.4% in experiment [4]; 104% in experiment [5]; 97.7% in experiment [6]. For the same compound, the growth in experiment [7] was 92.3%; in [8], 101%; in experiment [9] it was 75.7%; in experiment [10] it was 58.3%; in experiment [11], 56%; in [12], 91.4%. Besides, the growth in [13] is 98.7%; in [14], 101%; in experiment [15], 112%; in [16], 93.6%; in experiment [17], 89.5%; in experiment [18], 91.6%. In addition, the growth in experiment [19] is 96.8%.

As for `Nc1nc(N)c2c(n1)NC(c1ccccc1)C1CCc3ccccc3C1=N2` (configuration not stated), the growth in [1] was 86.6%; in experiment [2] it was 39.2%; in experiment [3], 66%; in [4], 55.9%; in experiment [5], 36%; in [6], 39.3%. The growth was 34.1% in experiment [7]; 42.5% in [8]; 15.1% in [9]; 19.3% in [10]; 24.5% in [11]; 64.9% in [12]. Further, the growth in experiment [13] is 112%; in experiment [14], 27.3%; in [15], 57.9%; in experiment [16], 92.2%; in [17] it was 38.4%; in [18], 71.2%. Further, the growth in experiment [19] is 23.9%.
